High-throughput results from PubChem.
An excerpt weighted towards active compounds, which were near 5.3% of everything screened.
Six1-Eya2 blk: inhibitors of human Six1/Eya2 interaction; activity change, % (concentration not given with the values); Q15475+O00167; AlphaScreen GST-Six1/His-Eya2 binding, biochemical; active compounds read low; 0.56% of 360,000 active; AID 651725; in the data active means activity change below about -65%; inconclusive means mostly about -30% to -63%; further: on the % scale 0 is the no-effect control and ±100 the full control effect
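Homogeneous AlphaScreen proximity assay pairing GST-Six1 with His-tagged Eya2 (added as 5X mix: 250 nM and 500 nM) in 50 mM Tris pH 8.0, 300 mM NaCl, 1 mM TCEP. Glutathione donor and nickel acceptor beads; 1 h, 37 °C, dark.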
HP1b chromo inh: blocks HP1-beta chromodomain binding to methylated histone tails; AlphaScreen HP1-beta / biotin-H3K9me3 peptide binding; Potency, µM (series often up to 114 µM), inactives show top-dose activity change, negative = inhibition, actives largely listed as inhibitors; 0.56% of 390,000 active; further: potency means the concentration at half of the fitted maximal effect; nearly all actives have a fitted effect of over 70% in size
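AlphaScreen: HP1-beta (50 nM) preformed 30 min with biotin-H3(1-18)K9me3 peptide (50 nM) in PBS pH 7.4, 0.01% Tween-20. Compound added for 30 min at RT, then streptavidin donor/nickel chelate acceptor beads (10 ug/mL) for 30 min.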
TDP1 inh: inhibitors of human tyrosyl-DNA phosphodiesterase TDP1. Potency, µM (series often up to 130 µM), for the others: at the highest dose activity change, negative = inhibition, usual class: inhibitors. recombinant TDP1, AlphaScreen DNA substrate cleavage. AID 485290. 0.28% of 350,000 active; further: potency means the concentration at half of the fitted maximal effect; on the % scale 0 is the no-effect control and ±100 the full control effect; nearly all actives have a fitted effect of over 40% in size
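Recombinant human Tdp1 (E. coli-expressed, 1 nM final) preincubated with compounds 15 min at room temperature, then 5'-biotin/3'-phosphotyrosine-FITC DNA substrate (15 nM final) added for 5 min. AlphaScreen beads (10 ug/ml final) added 10 min; cleavage lowers signal.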
CtBP-E1A blk: inhibitors of CtBP/E1A interaction; AlphaScreen GST-E1A/His-CtBP binding, 1536-well; active compounds read low; activity change, % (no concentration beside the values); 0.49% of 340,000 active; AID 651724; in the data active means activity change below about -65%; inconclusive means mostly about -30% to -63%; further: on the % scale 0 is the no-effect control and ±100 the full control effect
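Homogeneous bead-based format: GST-tagged E1A captured on glutathione donor beads, His-tagged CtBP on nickel acceptor beads; compounds precede bead addition by 2 h at 37 °C.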
BAZ2B block: inhibitors of human BAZ2B bromodomain; Q9UIF8; 4.4% of 360,000 active; AlphaScreen BAZ2B-H3K14Ac peptide displacement; Potency, µM (doses to about 114 µM), for inactives: top-dose activity change, negative = inhibition, usual class: inhibitors; further: potency means the concentration at half of the fitted maximal effect; on the % scale 0 is the no-effect control and ±100 the full control effect; nearly all actives have a fitted effect of over 60% in size
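Compounds, titrated to a top concentration of 110 uM, were incubated 30 min at room temperature with preformed BAZ2B/acetyl-K14 H3 peptide complex (50 nM each). Proximity signal was measured by AlphaScreen after 20 min with beads.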
JMJD2A Tudor: JMJD2A Tudor domain (human) inhibition. AID 504339. AlphaScreen JMJD2A-Tudor / H3K4me3 peptide binding. Potency, µM (doses to about 114 µM), for inactives: at the top dose activity change, negative = inhibition, actives largely listed as inhibitors. O75164. 4.4% of 390,000 active; further: potency means the concentration at half of the fitted maximal effect; on the % scale 0 is the no-effect control and ±100 the full control effect; nearly all actives have a fitted effect of over 50% in size
The depositor's hits bear a star; ? = inconclusive; . = not tested or not shown; ! = a repeat was not active; [ ] = dose if it differs, or a comment. Unless noted, the call rests on the fitted dose curve; in most records, active means well fitted inhibition curve with a large enough effect; inconclusive means small, poorly fitted or top-dose-only effect; inactive means no such curve, though single readings can be large or run the other way.

SMILES	Six1-Eya2 blk	HP1b chromo inh	TDP1 inh	CtBP-E1A blk	BAZ2B block	JMJD2A Tudor
Cn1cc(Cl)c(-c2n[nH]c(=S)n2-c2ccc(F)cc2)n1	4.7	47.2%	2.6%	6.0	-2.8%	?
Cc1c(C(=O)NN2CCCCC2)nn(-c2ccc(Cl)cc2Cl)c1-c1ccc(Cl)cc1	.	.	6.4%	.	.	.
CC1=NN(c2ccc(C)cc2)C(=O)/C1=C/c1ccc(-c2cc([N+](=O)[O-])ccc2O)o1	-2.3	31.6µM*	.	.	2.4%	31.6µM*
C/C(CCN1CCCc2nc(C)c(C)cc21)=N\OC[C@@H](O)COCc1ccco1	.	.	3.7%[21 µM]	.	.	.
CC1(C#CC[N+]2(C)CCCCC2)CCC2C(O1)c1ccccc1OC2(C)C (stereo unspecified)	-0.8	?	6.0%	.	56.2µM*	-26.1%
c1ccc(CCCN2CCOCC2)cc1	-2.6	?	.	7.9	?	20µM*
COc1ccc2c(CNCc3cccs3)c(C(=O)O)n(Cc3cccc(F)c3)c2c1	.	5.5%	5.6%	.	-23.4%	-28.6%
C[C@@H]1NC(=O)c2cc([N+](=O)[O-])cc(I)c2OCC[C@@H](C(N)=O)NC(=O)[C@H](CCCCN)NC1=O	5.1	33.8%	2.6%	4.5	22.0%	-5.6%
CC(C)c1ccc(S(=O)(=O)/N=C2\C=C(NS(=O)(=O)c3ccccc3)C(=O)c3ccccc32)cc1	-12.1	20µM*	.	-28.9	7.08µM*	28.2µM*
CC(/C=C/c1ccccc1)=N\NC(=S)NC(C)C	-25.2	?	1.8%	-10.7	?	44.7µM*
O=C(Nc1cccnc1)C1(F)C(F)(F)C(F)(F)C(F)(F)C(F)(F)C1(F)F	5.9	14.4%	1.1%	10.1	-31.2%	79.4µM*
Cc1ccc(S(=O)(=O)c2c(CO)c(-c3ccccc3)nn2C)cc1	-3.9	18.2%	8.1%	-6.9	-10.6%	-5.5%
OCCN1CCN(CCSc2ccccc2)CC1	3.6	0.2%	5.9%	2.5	-16.9%	28.2µM*
Cc1cnc2c(c1SCC(=O)N(C)c1ccccc1)c(=O)n(C)c(=O)n2C	.	34.4%	5.2%	.	-0.7%	-4.5%
COC/C=C/C1=CC2=CC(=O)C(C)(OC(=O)CCc3ccccc3)C(=O)C2=CO1 (stereo unspecified)	.	.	11.2%	.	.	.
COc1ccc(CNCC(O)COCc2cccs2)cc1 (stereo unspecified)	0.4	-56.4%	-6.1%	8.9	?	1.58µM*
COc1cccc(-n2c(Cn3nc(C(F)F)cc3C(F)F)n[nH]c2=S)c1	-4.2	4.3%	4.5%	-11.5	4.3%	44.7µM*
CSc1ccc(CCNC(=O)C2CCCN(S(=O)(=O)N(C)c3ccc(F)cc3)C2)cc1 (stereo unspecified)	.	-0.4%	0.0%	.	-17.1%	-15.8%
COC(=O)c1ccc(NC(=O)CSc2cn(CC(=O)N3CCCCC3)c3ccccc23)cc1	.	35.5%	2.6%	.	-5.2%	-2.2%
Cc1ccc(C(=O)Nc2nnc(S(=O)(=O)N3CCCCCC3)s2)cc1	5.3	?	9.1%	-21.7	10µM*!	25.1µM*!
CNS(=O)(=O)c1ccc(NCC2COc3ccccc3O2)c([N+](=O)[O-])c1 (stereo unspecified)	-23.3	-15.5%	6.9%	-21.6	50.1µM*	-24.8%[57.1 µM]
Oc1ccc(N=Nc2ccc3c(c2)OCO3)c2ccccc12	.	.	6.2%	.	?	.
COC(=O)C1=C(C)NC(=O)C1(NC(=O)c1cc(OC)c(OC)c(OC)c1)C(F)(F)F (stereo unspecified)	.	23.7%	0.6%	.	-18.6%	-7.8%
Cc1ccc(S(=O)(=O)Nc2cccc3ccc[n+](C)c23)cc1	.	.	4.4%	.	.	50.1µM*
COCCN=C1Sc2nc3c(C)cccc3cc2CN1Cc1ccco1	-11.2	-21.1%	-2.0%	-14.1	-8.8%	?
SMILES	Six1-Eya2 blk	HP1b chromo inh	TDP1 inh	CtBP-E1A blk	BAZ2B block	JMJD2A Tudor
CC(C(=O)Nc1ccc(Cl)cc1Cl)N1C(=O)NC2(CCCCCCC2)C1=O (stereo unspecified)	-0.4	33.4%	0.6%	4.1	8.6%	2.3%
Cc1cc(-c2n[nH]c(=S)n2/N=C/C(Cl)=C/c2ccccc2)n[nH]1	-13.0	-17.5%	10.8%	6.2	?	56.2µM*
CC(NCc1cccc(S(=O)(=O)N(C)C)c1)c1ccc(F)cc1 (stereo unspecified)	0.7	-31.5%	0.0%	-3.8	50.1µM*	22.4µM*
Cc1ccc(NC(=O)c2cccc(C(=O)Nc3ccc(C)c(C)c3)n2)cc1C	-7.7	-6.0%	2.2%	-4.3	1.6%	22.4µM*
CCC(C(=O)Nc1ccc(C(=O)OC)cc1)n1nc(-c2ccc(C)c(C)c2)ccc1=O (stereo unspecified)	.	32.8%	2.6%	.	-34.8%	-6.6%
Cc1c(Cl)cnc(NC(=O)COC(=O)c2ccc3ncsc3c2)c1Cl	-10.1	0.0%	.	-9.1	50.1µM*	?
CCOc1cc(/C=C2/C(=N)N3N=C(CC)SC3=NC2=O)ccc1OC(=O)c1ccco1	-15.0	-3.3%	5.0%	1.7	-16.9%	-33.3%
CC(=O)c1ccc(NC(=O)CN(C)S(=O)(=O)c2cccc3nsnc23)cc1	.	5.7%	4.7%	.	.	-24.7%
COC(=O)c1ccc(C(NC(=O)OCc2ccccc2)/C(=C/[C@@H](C)C(=O)NCc2ccccc2)c2cccnc2)cc1 (stereo partly specified)	.	.	4.5%	.	.	.
O=C(NC1CC(=O)N(c2ccc(Cl)cc2)C1)c1ccc2c(c1)OCO2 (stereo unspecified)	.	12.0%	10.4%	.	-0.4%	-10.4%
C=CCN1C(c2cccc(C(F)(F)F)c2)=CS/C1=C(/C#N)c1nnc(N2CCOCC2)n1-c1ccccc1	-7.0	0.4%	5.3%	-5.9	50.1µM*	50.1µM*
Cc1cc(C)cc(NC(=S)NCC2CCN(C(C)c3ccccc3)C2)c1 (stereo unspecified)	-12.9	19.6%	5.4%	-7.3	-16.5%	-19.6%
NC(c1csc(Nc2ncccn2)n1)c1ccccc1Cl (stereo unspecified)	-67.9*	.	.	-66.1*	.	.
Cc1ccc2c(c1)C(c1ccc(F)cc1)N(C(=O)c1ccc(S(=O)(=O)N3CCCCC3)cc1)CC(=O)N2 (stereo unspecified)	.	24.5%	8.8%	.	-0.5%	-26.3%
CC(=O)c1cc(-c2ccccc2)n(CC(=O)NCCc2ccc(C)cc2)c1C	.	38.8%	0.0%	.	3.1%	-9.3%
COC(=O)c1ccc(CN2CCc3ccccc32)cc1	-29.2	-19.2%	.	-19.0	?	39.8µM*
Cc1nc2ccc(S(=O)(=O)NC(CC(C)C)C(=O)N3CCN(c4ccc(F)cc4)CC3)cc2s1 (stereo unspecified)	.	24.3%	3.5%	.	-9.8%	-7.4%
COc1ccc(OCCn2nnc3sc4c(c3c2=O)CCCC4)cc1	.	3.0%	.	.	50.1µM*	79.4µM*
